# Source: PubChem (National Center for Advancing Translational Sciences (NCATS))
# Hits are enriched below; roughly 4.6% of the tested compounds scored in any of these assays.
# TRHR enhancer = qHTS for Small Molecule Agonists and Allosteric Enhancers of Human TRH Receptor: Primary Screen for Enhancers | Thyrotropin-releasing hormone receptor (Homo sapiens), P34981 | TRHR cells, fluo-8 calcium fluorescence, EC20 TRH enhancement | enhancement, % at 2 µM | 360,000 compounds, 0.66% hits | AID 493056, 2011; in the data active means enhancement above about 30%; further: 0% is about no effect
#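 TRHR-expressing cells loaded with fluo-8 calcium dye were read kinetically (ex 480/em 530) during compound addition, then stimulated with an EC20 of TRH (10 nM final). Enhancement of the Gq-mediated intracellular calcium response was scored.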
# D1 ag = Allosteric Agonists of the Human D1 Dopamine Receptor: qHTS | activation, % at 2 µM | 360,000 compounds, 1% hits | D(1A) dopamine receptor (Homo sapiens), P21728 | HEK293 T-REx D1 cells, calcium flux, agonist mode; further: 0% is about no effect
# Target sequence (P21728 whole entry, looked up): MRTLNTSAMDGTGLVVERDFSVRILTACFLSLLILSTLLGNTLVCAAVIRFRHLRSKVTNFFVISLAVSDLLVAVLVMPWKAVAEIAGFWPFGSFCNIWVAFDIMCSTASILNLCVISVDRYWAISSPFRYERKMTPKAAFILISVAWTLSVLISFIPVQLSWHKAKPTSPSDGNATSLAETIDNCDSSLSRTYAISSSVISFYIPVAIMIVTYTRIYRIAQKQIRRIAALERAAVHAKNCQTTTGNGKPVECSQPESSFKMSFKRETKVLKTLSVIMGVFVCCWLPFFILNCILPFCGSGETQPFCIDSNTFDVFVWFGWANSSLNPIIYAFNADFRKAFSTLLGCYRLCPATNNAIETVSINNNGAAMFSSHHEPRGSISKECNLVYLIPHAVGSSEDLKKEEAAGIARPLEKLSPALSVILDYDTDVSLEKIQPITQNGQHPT
#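 Inducible HEK293 T-REx D1 cells, force-coupled to calcium signalling, were plated at 4000 cells/well with tetracycline and held overnight at 30 C. After no-wash calcium dye loading, compound-evoked calcium rise over 180 s flagged agonists.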
# D1 antagonist = Antagonist of Human D 1 Dopamine Receptor: qHTS; 360,000 compounds, 3.2% hits; activity change, negative = inhibition, % at 10 µM; AID 504652, 2011; HEK293 TREx D1 cells, calcium flux, dopamine EC80; stronger effect = lower value; D(1A) dopamine receptor (Homo sapiens), P21728; in the data active means activity change below about -30%; further: on the % scale 0 is the no-effect control and ±100 the full control effect
#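 Tetracycline-induced HEK293 Trex D1 cells, force-coupled to calcium, dye-loaded; compounds added and read 180 s, then EC80 dopamine added and calcium flux tracked kinetically another 180 s.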
# D1 potentiator = Potentiators of Human D1 Dopamine Receptor: qHTS | HEK293 TREx D1 cells, calcium flux, dopamine EC20 potentiation | potentiation, % at 10 µM | 360,000 compounds, 0.036% hits | AID 504651, 2011; in the data active means potentiation above about 30%; further: 0% is about no effect
# TRHR ag = qHTS for Small Molecule Agonists and Allosteric Enhancers of Human TRH Receptor: Primary Screen for Agonists; Thyrotropin-releasing hormone receptor (Homo sapiens), P34981; AID 493084, 2011; 360,000 compounds, 0.18% hits; activation, % at 2 µM; TRHR cells, calcium flux fluo-8, FDSS agonist mode; further: 0% is about no effect
#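 TRHR-expressing cells, plated overnight in medium with 10% serum, were loaded with fluo-8 calcium dye at room temperature. After a 10 s baseline, library compound was pin-added and calcium release was recorded kinetically (ex 480/em 530) as agonist response.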
# Starred values were filed as active, the others as inactive; . = not tested or not shown; ! = not confirmed by another sample. Unless noted, no stated cut-off is given here; in the data, active means activation above about 30%; inactive means the rest.
SMILES,TRHR enhancer,D1 ag,D1 antagonist,D1 potentiator,TRHR ag
Cc1ccc(CNC(=O)CSC2=Nc3ccccc3N=C(c3ccc(F)cc3)C2)cc1,0.9,4.6,29.5,1.8,1.0
CC(=O)c1ccc(N=C2NC(=O)C(CO)(CO)S2)cc1,-7.0,2.2,0.0,-1.1,0.6
COc1ccc(C(=O)N/N=C(/C)c2cccc(NC(=O)c3ccccc3F)c2)cc1,-1.1,4.0,-5.4,3.0,-0.6
CC1=C(C)CC(C(=O)NCCCN2CCCC2=O)C(C(=O)O)C1 (stereo unspecified),-7.5,1.4,-5.1,-5.8,0.3
Cc1ccc(CNc2ncnc3onc(-c4ccc(F)cc4)c23)cc1,3.1,31.9*,-23.8,-5.2,-1.0
COc1ccc(OCc2cc(C(=O)NCc3nc(C)cs3)no2)c(Cl)c1,16.6,16.7,-35.1*,8.4,1.8
CCOC(=O)c1cc2c(C)n(-c3ccc(C)cc3)c(C)c2ccc1=O,-1.1,9.9,-58.3*,-15.8,0.2
O=Cc1ccc(N2CCCC2)o1,-0.9,1.3,1.0,0.2,0.0
COc1ccc([N+](=O)[O-])cc1NC(=O)Nc1ccc(OC)c(OC)c1,0.7,-0.7,.,-6.6,-0.3
CCOC(=O)c1c(C)[nH]c(C(=O)C(C)Cl)c1C (stereo unspecified),-4.2,1.0,-31.7*,-12.9,-0.4
COc1ccc2c(Cl)c(C(=O)NCC3CCCO3)sc2c1Cl (stereo unspecified),-1.5,1.5,12.4,-2.2,0.2
COc1ccc([C@H](OC)[C@@]2(Cc3ccc(O)cc3)N=C(N)N(C)C2=O)cc1,-8.8,0.0,.,-2.5,0.3
Cc1cccc(NC(=O)CC2SC(=NC3CCCCC3)NC2=O)c1 (stereo unspecified),3.3,1.6,-33.0*,-1.1,0.1
Cc1ccccc1NC(=O)C1CCN(S(=O)(=O)c2c(C)noc2/C=C/c2ccco2)CC1,-8.1,0.3,-32.9*,5.1,0.2
O=C(NCC(c1ccco1)N1CCc2ccccc2C1)c1ccccc1Br (stereo unspecified),-8.5,0.3,-13.3,-0.9,-0.4
NC(=O)CC(NC(=O)Cc1ccc(Br)cc1)c1ccc(N2CCCCCCC2)c([N+](=O)[O-])c1 (stereo unspecified),9.2,0.1,-6.6,-1.6,-0.7
Cc1cccc(/C=C(\C#N)c2nc3ccccc3c(=O)[nH]2)c1,-0.6,5.7,-19.3,-2.8,2.1
O=C(NNC(=S)Nc1ccccc1)c1cc(Br)ccc1Cl,0.5,20.0,-14.2,-1.6,0.1
Cc1ccc(NC(=O)CN(C)S(=O)(=O)c2cccs2)cc1F,1.3,1.9,-37.3*,-2.8,1.5
Cc1ccc2c(c1)cc(CN(Cc1ccc3c(c1)OCO3)C(=O)c1ccccc1)c1nnnn12,13.0,2.3,11.1,0.2,-0.6
CCc1ccc(OCCOCC(O)CN2CCN(Cc3ccc(Cl)cc3)CC2)cc1 (stereo unspecified),3.8,39.7*,-35.9*,-4.5,1.4
CCOC(=O)C(NC(=O)Nc1ccc(F)cc1F)(Oc1ccc(F)cc1)C(F)(F)F (stereo unspecified),6.0,1.8,-85.2*,-0.1,0.7
CC(C)CCN(Cc1ccco1)S(=O)(=O)c1csc(C(N)=O)c1,-7.5,3.2,1.6,-2.5,0.3
O=C(c1ccc2ccccc2c1)C1CCCN(S(=O)(=O)c2cccnc2)C1 (stereo unspecified),-5.0,9.9,-52.9*,-8.1,-0.9
COCCNC(=O)c1ccc(CN2CCC(Cc3ccccc3)CC2)cc1,6.6,3.1,-30.5*,-9.2,0.9
SMILES,TRHR enhancer,D1 ag,D1 antagonist,D1 potentiator,TRHR ag
CCOC(=O)c1ccc(NC(=O)CN(C)S(=O)(=O)c2ccc(Br)s2)cc1,-6.2,10.2,-38.2*,-11.9,-0.3
O=C(N/N=C/c1cc([N+](=O)[O-])ccc1O)c1cc(-c2ccccc2)nc2ccccc12,-1.3,3.2,0.3,-2.4,0.1
COc1ccc(-n2ncc(C(=O)N3CCN(c4cc(C)ccc4C)CC3)c2C2CCN(C(=O)OC(C)(C)C)CC2)cc1,3.5,1.0,-31.0*,-5.8,0.5
CCCC(C(=O)NC(C)(C)C)N(Cc1ccccc1Cl)C(=O)c1snc(C(N)=O)c1N (stereo unspecified),-10.2,3.9,-5.2,-8.4,-0.4
Cc1c(C(=O)O)oc2c1ccc1ccccc12,8.4,0.8,-11.7,-3.5,-0.1
CCOCCCN(Cc1ccco1)S(=O)(=O)c1csc(C(N)=O)c1,-1.9,1.2,-49.9*,-8.6,0.2
O=C(NCc1ccc2c(c1)OCO2)c1nnc(Cc2ccc(F)cc2)o1,-10.5,2.6,-55.5*,-1.9,0.5
Cc1cc(C)c(C)c(OCC(=O)O/N=C(\N)c2ccncc2)c1,-0.1,19.9,-1.2,-1.8,-0.5
Cc1ccccc1CSc1nnc2[nH]c(=O)cc(-c3ccccc3)n12,-0.2,-0.6,.,-2.8,0.0
O=C(CSc1nnc(CNc2ccccc2)o1)N1CCN(C(=O)c2ccco2)CC1,-1.1,0.2,-38.2*,-4.5,-0.1
O=C(NCCCn1ccnc1)c1cccc(S(=O)(=O)Nc2ccc(Br)cc2)c1,35.8*,51.2*,7.5,5.0,-0.3
O=C(Nc1nccs1)C1CC=CCC1 (stereo unspecified),-7.0,4.3,-19.1,4.7,0.5
O=C(OCCN1C(=O)c2ccccc2C1=O)c1cc(S(=O)(=O)N2CCOCC2)ccc1Cl,-1.5,0.7,-20.8,-1.6,0.0
Cc1c(O)ccc(NS(=O)(=O)c2ccccc2)c1C,-0.9,1.3,-36.4*,-4.0,0.5
COc1ccccc1C(CC(=O)c1ccccc1)CC(=O)c1ccccc1,-7.9,30.1*,-29.6,-1.7,2.0
CCOC(=O)c1ccc(CN(Cc2ccc(Cl)cc2Cl)S(=O)(=O)c2ccc(F)c(C)c2)cc1,-6.3,44.5*,-31.7*,0.3,4.0
O=C1c2ccccc2-c2onc3ccc(NCCCn4ccnc4)c1c23,2.2,208.3*,-14.4,4.5,112.4*
CCC(CC)n1[nH]c(=O)cc1N,-1.9,1.0,-1.0,1.2,1.2
CN(C)C(=O)C[n+]1ccc(C(N)=O)cc1,-2.3,1.6,10.7,0.2,0.0
O=C(/C=C/c1cccc([N+](=O)[O-])c1)NCCN1C(=O)S/C(=C\c2ccc(F)cc2)C1=O,-3.1,3.7,-40.0*,-3.8,0.2
CCOCCCNC(=O)Cn1nc(CC)n2c(cc3c(OC)cccc32)c1=O,3.9,0.8,-30.1*,-4.5,-0.3
